Assay results published in ChEMBL document CHEMBL1961873, “Compounds: GSK PKIS; Assays: Nanosyn kinase panel” (2012).

Legend:
[1] = target: Tyrosine-protein kinase Fer (Homo sapiens) (UniProt P16591); details: at 1 µM
[2] = target: Tyrosine-protein kinase Fes/Fps (Homo sapiens) (UniProt P07332); details: at 0.1 µM
[3] = target: Tyrosine-protein kinase Fes/Fps (Homo sapiens) (UniProt P07332); details: at 1 µM
[4] = target: Fibroblast growth factor receptor 1 (Homo sapiens) (UniProt P11362); details: at 0.1 µM
Chain of Fibroblast growth factor receptor 1 (Homo sapiens) (P11362 22-822 limits assumed): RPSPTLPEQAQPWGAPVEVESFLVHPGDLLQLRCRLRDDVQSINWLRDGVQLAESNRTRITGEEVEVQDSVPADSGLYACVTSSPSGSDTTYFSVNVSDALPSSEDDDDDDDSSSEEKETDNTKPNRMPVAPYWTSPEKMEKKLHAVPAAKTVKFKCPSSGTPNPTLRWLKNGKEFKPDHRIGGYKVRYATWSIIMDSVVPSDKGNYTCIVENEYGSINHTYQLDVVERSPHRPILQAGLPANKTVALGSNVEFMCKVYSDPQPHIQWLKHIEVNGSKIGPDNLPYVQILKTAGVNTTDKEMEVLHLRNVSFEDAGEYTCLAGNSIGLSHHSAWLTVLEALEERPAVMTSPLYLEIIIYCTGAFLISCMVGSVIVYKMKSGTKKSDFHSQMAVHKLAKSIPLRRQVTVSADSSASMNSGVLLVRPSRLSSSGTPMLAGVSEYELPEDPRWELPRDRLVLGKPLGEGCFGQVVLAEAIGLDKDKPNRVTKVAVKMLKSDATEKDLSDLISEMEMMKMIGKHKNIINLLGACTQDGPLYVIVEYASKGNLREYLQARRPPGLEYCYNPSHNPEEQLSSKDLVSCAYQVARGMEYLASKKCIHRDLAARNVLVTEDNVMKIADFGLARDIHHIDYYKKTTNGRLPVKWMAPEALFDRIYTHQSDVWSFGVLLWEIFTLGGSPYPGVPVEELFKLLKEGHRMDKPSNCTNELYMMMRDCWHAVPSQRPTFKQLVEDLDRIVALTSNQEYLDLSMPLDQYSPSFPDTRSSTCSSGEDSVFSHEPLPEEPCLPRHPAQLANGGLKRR

[5] = target: Fibroblast growth factor receptor 1 (Homo sapiens) (UniProt P11362); details: at 1 µM
[6] = target: Fibroblast growth factor receptor 2 (Homo sapiens) (UniProt P21802); details: at 0.1 µM
Chain of Fibroblast growth factor receptor 2 (Homo sapiens) (P21802 22-821 limits assumed): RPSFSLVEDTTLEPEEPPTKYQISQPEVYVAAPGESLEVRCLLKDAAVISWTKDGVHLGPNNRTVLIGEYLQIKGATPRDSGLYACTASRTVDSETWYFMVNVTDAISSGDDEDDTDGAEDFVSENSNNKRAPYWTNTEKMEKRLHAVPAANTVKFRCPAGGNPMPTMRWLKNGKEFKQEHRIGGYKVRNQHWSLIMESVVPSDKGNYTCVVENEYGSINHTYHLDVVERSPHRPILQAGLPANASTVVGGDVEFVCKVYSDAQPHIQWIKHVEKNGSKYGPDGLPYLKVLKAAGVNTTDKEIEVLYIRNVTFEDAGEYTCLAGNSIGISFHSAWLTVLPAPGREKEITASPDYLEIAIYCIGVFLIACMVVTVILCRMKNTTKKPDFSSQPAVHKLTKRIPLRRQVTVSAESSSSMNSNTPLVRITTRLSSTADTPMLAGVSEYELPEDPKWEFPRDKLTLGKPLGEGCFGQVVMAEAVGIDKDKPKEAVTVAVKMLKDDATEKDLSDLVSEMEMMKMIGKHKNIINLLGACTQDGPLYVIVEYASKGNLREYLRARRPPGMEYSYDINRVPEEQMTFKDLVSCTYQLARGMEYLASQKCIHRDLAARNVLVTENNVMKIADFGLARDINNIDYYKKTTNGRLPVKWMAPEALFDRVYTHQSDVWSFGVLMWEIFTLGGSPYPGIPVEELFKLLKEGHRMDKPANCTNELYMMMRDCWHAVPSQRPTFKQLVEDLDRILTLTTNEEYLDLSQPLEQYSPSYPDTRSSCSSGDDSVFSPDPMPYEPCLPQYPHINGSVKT

[7] = target: Fibroblast growth factor receptor 2 (Homo sapiens) (UniProt P21802); details: at 1 µM
[8] = target: Fibroblast growth factor receptor 3 (Homo sapiens) (UniProt P22607); details: at 0.1 µM
Chain of Fibroblast growth factor receptor 3 (Homo sapiens) (P22607 23-806 limits assumed): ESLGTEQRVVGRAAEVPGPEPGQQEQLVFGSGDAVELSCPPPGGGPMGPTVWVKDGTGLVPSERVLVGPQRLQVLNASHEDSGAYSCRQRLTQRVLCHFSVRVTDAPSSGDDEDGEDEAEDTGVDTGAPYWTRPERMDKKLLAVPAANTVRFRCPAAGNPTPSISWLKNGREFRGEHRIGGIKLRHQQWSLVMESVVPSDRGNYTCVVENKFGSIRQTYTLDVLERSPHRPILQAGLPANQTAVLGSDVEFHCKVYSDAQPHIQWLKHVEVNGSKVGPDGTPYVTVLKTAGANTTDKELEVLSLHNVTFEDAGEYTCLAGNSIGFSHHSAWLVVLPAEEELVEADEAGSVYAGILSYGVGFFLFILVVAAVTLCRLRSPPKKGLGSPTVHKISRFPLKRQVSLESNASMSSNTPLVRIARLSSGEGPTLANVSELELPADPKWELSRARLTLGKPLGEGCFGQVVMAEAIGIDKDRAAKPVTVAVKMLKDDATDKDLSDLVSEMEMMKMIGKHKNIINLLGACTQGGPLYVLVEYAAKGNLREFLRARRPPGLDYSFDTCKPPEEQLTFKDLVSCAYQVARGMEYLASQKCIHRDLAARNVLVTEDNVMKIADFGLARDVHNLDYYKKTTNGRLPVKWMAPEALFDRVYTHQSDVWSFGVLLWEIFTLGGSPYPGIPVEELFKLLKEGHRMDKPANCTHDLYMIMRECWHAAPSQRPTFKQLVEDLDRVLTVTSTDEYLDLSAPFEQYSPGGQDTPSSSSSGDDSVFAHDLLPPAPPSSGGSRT

[9] = target: Fibroblast growth factor receptor 3 (Homo sapiens) (UniProt P22607); details: at 1 µM
[10] = target: Fibroblast growth factor receptor 4 (Homo sapiens) (UniProt P22455); details: at 0.1 µM
Chain of Fibroblast growth factor receptor 4 (Homo sapiens) (P22455 22-802 limits assumed): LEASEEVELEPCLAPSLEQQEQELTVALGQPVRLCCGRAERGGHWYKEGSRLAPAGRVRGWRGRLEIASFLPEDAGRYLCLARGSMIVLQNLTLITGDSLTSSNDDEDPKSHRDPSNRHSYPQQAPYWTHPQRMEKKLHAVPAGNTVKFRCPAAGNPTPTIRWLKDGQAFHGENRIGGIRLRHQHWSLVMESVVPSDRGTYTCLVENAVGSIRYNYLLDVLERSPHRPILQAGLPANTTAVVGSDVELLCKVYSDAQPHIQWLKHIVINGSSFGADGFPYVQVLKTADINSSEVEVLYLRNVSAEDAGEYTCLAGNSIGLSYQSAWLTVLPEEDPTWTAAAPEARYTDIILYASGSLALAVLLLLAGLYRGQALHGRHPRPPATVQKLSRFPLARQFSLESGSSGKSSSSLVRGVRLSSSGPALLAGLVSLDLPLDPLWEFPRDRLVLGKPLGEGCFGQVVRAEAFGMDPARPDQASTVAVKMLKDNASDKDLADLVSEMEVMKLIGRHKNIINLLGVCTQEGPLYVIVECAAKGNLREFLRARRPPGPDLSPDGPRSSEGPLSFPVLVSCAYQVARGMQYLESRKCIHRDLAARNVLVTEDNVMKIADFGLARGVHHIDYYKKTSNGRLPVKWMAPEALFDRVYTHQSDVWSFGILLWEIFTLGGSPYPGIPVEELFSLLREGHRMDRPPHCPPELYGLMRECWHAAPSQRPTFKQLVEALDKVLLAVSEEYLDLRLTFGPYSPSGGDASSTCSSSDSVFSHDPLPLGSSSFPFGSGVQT

[11] = target: Fibroblast growth factor receptor 4 (Homo sapiens) (UniProt P22455); details: at 1 µM
[12] = target: Tyrosine-protein kinase Fgr (Homo sapiens) (UniProt P09769); details: at 0.1 µM
[13] = target: Tyrosine-protein kinase Fgr (Homo sapiens) (UniProt P09769); details: at 1 µM
[14] = target: Vascular endothelial growth factor receptor 1 (Homo sapiens) (UniProt P17948); details: at 0.1 µM
[15] = target: Vascular endothelial growth factor receptor 1 (Homo sapiens) (UniProt P17948); details: at 1 µM
[16] = target: Receptor-type tyrosine-protein kinase FLT3 (Homo sapiens) (UniProt P36888); details: at 0.1 µM
[17] = target: Receptor-type tyrosine-protein kinase FLT3 (Homo sapiens) (UniProt P36888); details: at 1 µM
[18] = tested on: T1, Receptor-type tyrosine-protein kinase FLT3 (Homo sapiens), P36888 [D835Y]; details: at 0.1 µM
T1 sequence (whole entry): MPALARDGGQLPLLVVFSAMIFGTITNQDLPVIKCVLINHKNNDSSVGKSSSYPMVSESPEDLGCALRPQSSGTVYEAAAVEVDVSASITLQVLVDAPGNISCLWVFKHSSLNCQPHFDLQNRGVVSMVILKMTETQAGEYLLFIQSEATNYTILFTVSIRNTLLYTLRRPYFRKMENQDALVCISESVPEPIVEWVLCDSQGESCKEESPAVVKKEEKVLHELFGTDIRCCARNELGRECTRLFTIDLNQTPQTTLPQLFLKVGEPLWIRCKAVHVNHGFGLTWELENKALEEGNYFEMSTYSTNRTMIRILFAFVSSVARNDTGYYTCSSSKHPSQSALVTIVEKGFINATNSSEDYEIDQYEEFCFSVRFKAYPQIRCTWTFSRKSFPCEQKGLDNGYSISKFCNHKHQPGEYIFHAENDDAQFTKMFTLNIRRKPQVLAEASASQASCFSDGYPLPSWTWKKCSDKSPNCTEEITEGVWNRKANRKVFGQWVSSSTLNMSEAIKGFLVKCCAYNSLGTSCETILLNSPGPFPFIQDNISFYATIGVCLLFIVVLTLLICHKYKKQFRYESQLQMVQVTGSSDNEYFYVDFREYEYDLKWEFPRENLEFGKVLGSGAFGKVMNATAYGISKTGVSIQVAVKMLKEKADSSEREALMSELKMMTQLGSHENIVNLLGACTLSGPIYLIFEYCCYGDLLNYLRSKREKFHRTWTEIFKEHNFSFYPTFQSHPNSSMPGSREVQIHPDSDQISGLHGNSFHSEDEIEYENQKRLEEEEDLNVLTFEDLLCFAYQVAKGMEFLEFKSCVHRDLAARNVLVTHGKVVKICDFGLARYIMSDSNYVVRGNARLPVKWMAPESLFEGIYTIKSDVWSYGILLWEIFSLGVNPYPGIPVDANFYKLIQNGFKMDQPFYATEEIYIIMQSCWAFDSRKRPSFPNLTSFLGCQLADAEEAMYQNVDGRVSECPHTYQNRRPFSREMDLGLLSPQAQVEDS

[19] = target: Non-receptor tyrosine-protein kinase TYK2 (Homo sapiens) (UniProt P29597); details: at 1 µM;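 also: values are mean percent inhibition of TYK2 kinase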
[20] = target: T2, Tyrosine-protein kinase receptor TYRO3 (Homo sapiens) (UniProt Q06418); details: at 0.1 µM;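 also: reported percentages are averaged inhibition values of TYRO3 kinase activity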
T2 sequence (whole entry): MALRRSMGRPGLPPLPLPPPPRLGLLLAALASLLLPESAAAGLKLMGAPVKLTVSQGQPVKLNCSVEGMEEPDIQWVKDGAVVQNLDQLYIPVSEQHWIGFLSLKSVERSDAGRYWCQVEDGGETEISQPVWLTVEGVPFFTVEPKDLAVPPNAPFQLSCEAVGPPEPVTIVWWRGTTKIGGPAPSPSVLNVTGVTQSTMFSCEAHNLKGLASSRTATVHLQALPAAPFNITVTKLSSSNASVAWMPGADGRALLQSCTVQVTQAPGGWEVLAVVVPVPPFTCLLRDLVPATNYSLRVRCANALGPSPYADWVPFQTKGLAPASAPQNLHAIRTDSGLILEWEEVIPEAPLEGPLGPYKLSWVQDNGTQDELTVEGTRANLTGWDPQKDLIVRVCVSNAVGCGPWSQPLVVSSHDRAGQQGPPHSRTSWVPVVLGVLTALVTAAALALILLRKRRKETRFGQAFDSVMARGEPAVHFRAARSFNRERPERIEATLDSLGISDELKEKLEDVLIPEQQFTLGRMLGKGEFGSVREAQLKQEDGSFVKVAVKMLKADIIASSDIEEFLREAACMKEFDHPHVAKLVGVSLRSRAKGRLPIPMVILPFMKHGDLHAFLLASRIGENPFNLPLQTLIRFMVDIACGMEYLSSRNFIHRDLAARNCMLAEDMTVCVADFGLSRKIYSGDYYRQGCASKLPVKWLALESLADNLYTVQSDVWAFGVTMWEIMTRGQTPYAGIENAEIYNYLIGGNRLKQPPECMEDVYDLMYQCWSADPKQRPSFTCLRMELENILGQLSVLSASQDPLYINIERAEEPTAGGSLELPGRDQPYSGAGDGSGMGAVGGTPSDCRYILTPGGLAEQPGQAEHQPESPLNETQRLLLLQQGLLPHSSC

Chain of Tyrosine-protein kinase Fer (Homo sapiens) (P16591 whole entry, looked up): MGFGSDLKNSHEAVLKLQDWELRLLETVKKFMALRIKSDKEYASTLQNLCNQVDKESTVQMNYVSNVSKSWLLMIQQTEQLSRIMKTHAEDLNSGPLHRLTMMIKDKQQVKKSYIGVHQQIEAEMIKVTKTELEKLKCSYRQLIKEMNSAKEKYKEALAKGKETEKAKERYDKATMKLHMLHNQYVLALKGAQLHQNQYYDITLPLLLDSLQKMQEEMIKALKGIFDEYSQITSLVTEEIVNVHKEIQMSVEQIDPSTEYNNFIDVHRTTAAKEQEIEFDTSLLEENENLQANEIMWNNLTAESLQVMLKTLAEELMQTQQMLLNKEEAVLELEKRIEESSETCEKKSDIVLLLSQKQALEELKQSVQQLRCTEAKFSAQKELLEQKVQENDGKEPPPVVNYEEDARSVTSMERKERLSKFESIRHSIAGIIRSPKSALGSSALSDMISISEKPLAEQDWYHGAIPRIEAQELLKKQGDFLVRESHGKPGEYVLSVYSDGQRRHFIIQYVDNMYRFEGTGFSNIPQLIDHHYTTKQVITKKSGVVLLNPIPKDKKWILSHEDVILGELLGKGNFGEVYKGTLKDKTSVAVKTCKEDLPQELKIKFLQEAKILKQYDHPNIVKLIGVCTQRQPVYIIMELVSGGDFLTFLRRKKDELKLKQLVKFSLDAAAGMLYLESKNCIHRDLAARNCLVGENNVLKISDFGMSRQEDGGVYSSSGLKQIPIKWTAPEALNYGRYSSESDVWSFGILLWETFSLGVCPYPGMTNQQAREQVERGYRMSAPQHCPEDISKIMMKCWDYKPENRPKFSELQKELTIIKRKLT
Chain of Tyrosine-protein kinase Fes/Fps (Homo sapiens) (P07332 whole entry): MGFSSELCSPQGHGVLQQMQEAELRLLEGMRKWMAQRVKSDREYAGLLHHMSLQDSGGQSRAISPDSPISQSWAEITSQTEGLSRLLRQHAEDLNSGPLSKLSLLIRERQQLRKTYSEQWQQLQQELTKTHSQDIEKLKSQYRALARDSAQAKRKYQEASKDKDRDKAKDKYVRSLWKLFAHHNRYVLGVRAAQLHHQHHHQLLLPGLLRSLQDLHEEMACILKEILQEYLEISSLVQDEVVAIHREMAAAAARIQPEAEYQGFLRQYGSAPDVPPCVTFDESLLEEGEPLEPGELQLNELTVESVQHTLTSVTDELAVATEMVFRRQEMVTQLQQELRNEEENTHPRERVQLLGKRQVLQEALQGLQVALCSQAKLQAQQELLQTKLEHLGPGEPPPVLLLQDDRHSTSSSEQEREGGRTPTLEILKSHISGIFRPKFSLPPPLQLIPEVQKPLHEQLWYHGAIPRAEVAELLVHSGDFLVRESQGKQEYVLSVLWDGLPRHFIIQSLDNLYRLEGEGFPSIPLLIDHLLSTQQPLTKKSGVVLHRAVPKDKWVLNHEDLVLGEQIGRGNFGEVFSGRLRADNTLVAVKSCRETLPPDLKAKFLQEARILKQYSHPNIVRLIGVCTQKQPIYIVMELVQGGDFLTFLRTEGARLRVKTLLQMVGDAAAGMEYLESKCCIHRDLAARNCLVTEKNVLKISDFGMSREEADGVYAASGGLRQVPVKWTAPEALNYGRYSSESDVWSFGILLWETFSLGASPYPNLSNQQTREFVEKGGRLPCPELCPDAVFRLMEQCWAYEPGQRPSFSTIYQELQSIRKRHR

| SMILES | inhibition [1] | inhibition [2] | inhibition [3] | inhibition [4] | inhibition [5] | inhibition [6] | inhibition [7] | inhibition [8] | inhibition [9] | inhibition [10] | inhibition [11] | inhibition [12] | inhibition [13] | inhibition [14] | inhibition [15] | inhibition [16] | inhibition [17] | inhibition [18] | inhibition [19] | inhibition [20] |
| --- | --- | --- | --- | --- | --- | --- | --- | --- | --- | --- | --- | --- | --- | --- | --- | --- | --- | --- | --- | --- |
| CCc1nn2ncccc2c1-c1ccnc(NC2CC2)n1 | 4.48% | 1.57% | 2.04% | 1.58% | 7.38% | 8.21% | 10.7% | 6.71% | 11% | 4.64% | 1.27% | 3.49% | 3.74% | 0.02% | 2.1% | 3.16% | 3.41% | -7.04% | 2.1% | -0.14% |
| CCN1CCC(CC(=O)Nc2n[nH]c3nnc(-c4cccc(F)c4F)cc23)CC1 | 1.74% | 2.37% | 2.12% | 0.21% | 0.41% | 0.64% | 3.38% | -1.19% | 1.89% | 0.88% | -2.43% | 2.47% | 1.19% | 0.64% | -0.57% | 3.74% | 1.44% |  | 2.26% | 1.36% |
| Fc1ccc(-c2nn3ncccc3c2-c2ccnc(Nc3ccc4c(c3)OCCO4)n2)cc1 | 13.8% | 3.45% | 6.43% | 4.68% | 15.9% | 5.02% | 23.5% | 4.66% | 13.5% | -2% | 3.32% | 68.2% | 84% | 7.67% | 30.8% | 2.79% | 6.52% | -1.97% | -3.36% | 5.85% |
| N#Cc1c(NC(=O)c2ccc(F)cc2)sc2c1CCCC2 | 0.95% | 0.56% | 1.22% | 1.48% | 2.08% | 1.6% | 3.48% | 1.58% | 2.77% | 0.23% | 1.31% | 2.11% | 1.83% | 0.3% | 1.63% | -2.18% | 0.66% | -4.75% | -1.49% | 0.28% |
| Nc1nc(-c2ccc(F)cc2)c(-c2ccc3ncccc3n2)s1 | 11.1% | 3.07% | 4.26% | 4.21% | 4.14% | 4.62% | 11.8% | 8.15% | 11.4% | 1.96% | 3.47% | 6.43% | 14.1% | -0.09% | 6.56% | 3.5% | 3.75% | 1.18% | -1.99% | 3.01% |
| Fc1ccc(-c2cc(-c3c[nH]nc3-c3ccccn3)ccn2)cc1 | 5.23% | 2.57% | 3.31% | 6.18% | 6.81% | 5.36% | 5.13% | 4.33% |  | -0.17% | -0.52% | 5.85% | 3.11% | 1.1% | 1.96% | 2.44% | 2.5% | -6.21% | -4.52% | 3.67% |
| NS(=O)(=O)c1ccc(N/N=C2\C(=O)Nc3ccc4ncccc4c32)cc1 | 22.8% | 2.15% | 6.75% | 10.8% | 41% | 27.5% | 69.8% | 26.1% | 70.7% | -0.17% | 6.88% | 8.01% | 42.4% | 11% | 59.6% | 23.9% | 73.2% | 35.1% | 33.5% | 7.02% |
| Fc1cccc(COc2ccc(Nc3ncnc4sc(-c5ccco5)cc34)cc2Cl)c1 | 3.22% | 3.4% | 2.89% | 1.73% | 5.35% | 4.08% | 8.41% | 5.53% | 5.9% | 0.31% | -0.7% | 3.8% | 8.35% | 2.39% | 2.46% |  | 4.08% | -8.41% | -1.9% | 5.86% |
| [O-][S+]1CCN(Cc2ccc(-c3ccc4ncnc(Nc5ccc(OCc6cccc(F)c6)c(Cl)c5)c4c3)o2)CC1 | 4.93% | 5% | 4.91% | 3.95% | 9.17% | 7.74% | 9.73% | 8.06% | 7.32% | 5.9% | 0.31% | 3.65% | 6.21% | 0.35% | -0.47% | 4.64% | 5.03% | 1.35% | -4.3% | 3.67% |
| CC(C)(CO)CNC(=O)c1ccc2c(c1)/C(=N/Nc1ccc(S(N)(=O)=O)cc1)C(=O)N2 |  | -0.1% | 0.22% | -4.71% | 1.07% | 0.16% | 6.9% | 4.13% | 5.3% | 0.38% | -0.62% | 3.82% | 22.2% | -1.72% | 11.1% | 0.08% | 6.23% | 1.72% | 4.08% | -0.65% |
| COc1ccc(-c2oc3ncnc(N)c3c2-c2ccc(NC(=O)Nc3cc(C(F)(F)F)ccc3F)cc2)cc1 | 64.5% | 3.91% | 17.1% | 10.1% | 66% | 31.2% | 75.9% | 10% | 63.8% | 5.68% | 48.5% | 17% | 61% | 47.8% | 96.7% | 22.1% |  | 12.7% | 0.14% | 8.25% |
| COc1ccc(-c2cc3c(N)ncnc3o2)cc1 | 1.69% | -0.35% | -0.8% | -5.35% |  | -1.74% | -4.78% | -0.11% | -2.94% | 2.88% | -1.73% | 1.49% | 7.14% | -0.2% | 0.12% | -0.73% | -0.84% | -4.44% | 3.74% | -0.51% |
| FC(F)(F)c1cccc(-c2nn3ncccc3c2-c2ccnc(Nc3ccc4c(c3)OCCO4)n2)c1 | 10.8% | 1.96% | 3.62% | 2.8% | 5.15% | 1.92% | 9.05% | 4.74% | 7.93% | 0.03% | 2.21% | 32.5% | 75.3% | 0.57% | 12% | 0.74% |  | -3.8% | -3.08% | 4.46% |
| CS(=O)(=O)CCNCc1coc(-c2ccc3ncnc(Nc4ccc(OCc5ccccc5)cc4)c3c2)c1 | 1.36% | 2.79% | 3.78% | 3.21% | 2.53% | 3.27% | 4.29% | 5.11% | 3.99% | 4.22% | 1.09% | 3.94% | 14.9% | 3.16% | 2.3% | 3.27% | 9.61% | -1.74% | 0.61% | 2.35% |
